Vaccinia mCherry = vaccinia inhibition (mCherry reporter) | Vaccinia virus mCherry reporter infection, fluorescence | Potency, µM (top dose mostly 36.5 µM), for the others: at the top dose activity change, negative = inhibition, hits mostly inhibitors | 310,000 tested, 0.63% active; calls by dose curve; tested in A549 cells; note: nearly all actives have a fitted effect of over 35% in size
VACV Venus inh = vaccinia inhibition (Venus reporter) | 330,000 tested, 0.46% active | Vaccinia virus Venus reporter expression, fluorescence | Potency, µM (highest dose often 36.5 µM), for the others: top-dose activity change, negative = inhibition, actives largely listed as inhibitors | AID 720580; calls by dose curve; tested in A549 cells; note: nearly all actives have a fitted effect of over 30% in size
Lassa entry inh = Lassa virus entry inhibition. Potency, µM (top dose mostly 37.9 µM), for the others: at the top dose activity change, negative = inhibition, hits mostly inhibitors. Lassa virus pseudotype entry inhibition, cell reporter. 300,000 tested, 1.2% active; calls by dose curve; tested in HEK293 cells; note: nearly all actives have a fitted effect of over 50% in size
Marburg entry inh = inhibitors of Marburg virus binding or cell entry; Marburg virus pseudotyped entry inhibition, cell reporter; Potency, µM (highest dose often 37.8 µM), for the others: at the top dose activity change, negative = inhibition, most hits filed as inhibitors; 300,000 tested, 1.8% active; calls by dose curve; tested in HEK293 cells
Starred values were filed as active, the others as inactive; i = inactive; ? = inconclusive; . = no result shown; ! = not active in a repeat; [ ] = dose if it differs, or a comment. Sampled rows, rich in hits. Any-hit rate of the full collection: about 2.5%. % is set by controls: 0 for no effect and ±100 for the full control effect; potency is the fitted concentration of half-maximal effect.

SMILES	Vaccinia mCherry	VACV Venus inh	Lassa entry inh	Marburg entry inh
O=C1NC(c2ccccc2)=C(c2nc3ccccc3s2)C(c2ccc(F)cc2)N1 (stereo not drawn)	.	.	?	23µM*
CN(C)c1ccc(-c2nc3cnccn3c2Nc2cccc(C(F)(F)F)c2)cc1	-7%	-9%	-11%[46.1 µM]	-3%[46.1 µM]
c1ccc(-c2c(-c3ccccc3)n(Cc3ccco3)c3ncnc(NCCCn4ccnc4)c23)cc1	?	13µM*	?	?
COC(=O)c1c(C)oc2ccc(N(C(=O)c3ccncc3)S(=O)(=O)c3c(C)cc(C)cc3C)cc12	-25%[7.34 µM]	-21%[7.34 µM]	?	?
Cc1ccccc1N(C(=O)CCC(=O)Nc1ccccn1)C(C(=O)NC(C)C)c1ccc(O)cc1 (stereo not drawn)	i	-11%	-3%	7.1µM*
CCNc1nc(NCC)nc(SCCOc2ccc(C)cc2)n1	-7%	-17%	?	16µM*
Cc1ccc(CNC(=O)C(=O)NCC2OCCN2S(=O)(=O)c2ccc(Br)cc2)cc1 (stereo not drawn)	-22%	?	7.9µM*	?
O=C(Nc1cc(F)ccc1F)c1cnn2c1NC(=C1CC1)C=C2C(F)F	-4%	-7%	.	.
O=[N+]([O-])c1ccccc1S(=O)(=O)N1CCN(c2nc(-c3cccs3)nc3ccccc23)CC1	-16%	-15%	.	.
CCOC(=O)N(C(=O)c1ccccc1)c1ccccc1	-15%	-9%	.	.
O=C(N/N=C/c1cn(-c2ccccc2)nc1-c1cc2ccccc2o1)c1c[nH]c2ccccc12	-16%	-23%	?	?
CN1CCN(CC(=O)Nc2ccc(Oc3ccccc3)cc2)CC1	.	.	-5%	?
COc1ccccc1CNC(=O)c1cnn(-c2nccc(-c3cccs3)n2)c1C	-9%	-13%	.	.
O=[N+]([O-])c1ccc(/C=C/c2ccc3ccccc3n2)cc1	-14%	-6%	2µM*	?
CC(Sc1ncnc2sccc12)C(=O)Nc1ccc(S(=O)(=O)N2CCOCC2)cc1 (stereo not drawn)	16µM*	?	0%	15%
c1c2c(cc3sc(N4CCOCC4)nc13)OCCO2	.	.	5.2µM*	?
NC(=O)c1ncn([C@@H]2O[C@H](CO)[C@@H](O)[C@H]2O)n1	-2%	-4%	23µM*!	?
Cc1ccccc1C1(CC(=O)N2CCCCC2C)CC(=O)N(Cc2cccnc2)C1=O (stereo not drawn)	-10%	3%	.	.
CCCc1oc2ccc(NS(=O)(=O)c3ccc(OC)cc3)cc2c1C(=O)OCC	?	?	1µM*	.
Cc1cccc(OCCNc2cc(N3CCN(CCO)CC3)ccc2[N+](=O)[O-])c1	10µM*	?	15%	?
COc1ccccc1NS(=O)(=O)c1cccc(NC(=O)Nc2ccccc2)c1	-13%	?	15µM*	?
Cc1ccc2c(c1)/C(=C/c1ccccc1C)C(=O)N2	-19%	?	?	11µM*
COc1ccccc1-c1ccc(SCc2ccc([N+](=O)[O-])cc2)nn1	-27%	-14%	?	10µM*
O=C(NC1CCN(Cc2ccccc2)CC1)c1ccc(S(=O)(=O)NCc2ccco2)cc1	?	-16%	-24%[46.1 µM]	3.5µM*
CC1CCN(c2ccc(-c3cccc(NC(=O)C(F)(F)F)c3)nn2)CC1	-14%	-9%	2.2µM*	?
SMILES	Vaccinia mCherry	VACV Venus inh	Lassa entry inh	Marburg entry inh
CCNc1nc(NC(C)C)nc(N(C#N)[C@@H](C)C(=O)N(C)C)n1	.	.	.	6%
c1ccc2c(c1)ccc1[nH]c3c(c12)CCCC3	?	6%	0.63µM*	0.5µM*
CC(C)=Cc1cccc2[nH]c(O)c(N=Nc3ccc(S(N)(=O)=O)cc3)c12	.	.	4µM*	.
CCOC(=O)COc1ccccc1/C=C\[N+](=O)[O-]	?	?	13µM*	16µM*
CCN(CC)CC(=O)Nc1sc2c(c1C(=O)c1ccccc1OC)CCC2	-19%	-30%	11µM*	?
O=C(CCCc1c[nH]c2ccccc12)NCc1ccccc1F	?	-18%	7.9µM*	-19%[46.1 µM]
COc1ccc(C(=O)OCC(=O)c2ccc(CNC(C)=O)s2)cc1	-10%	-6%	0%	?
O=C(/C=C/c1cccc([N+](=O)[O-])c1)c1ccccc1	.	.	.	-27%[14.2 µM]
C=C(C)COc1ccc(-c2ncnc(C(F)(F)F)c2-c2ccc(OC)cc2)c(O)c1	-14%	-12%	-14%[46.1 µM]	?
CC(C)=NNc1ncnc2nc[nH]c12	-9%	-24%	-18%	2%
Cc1ccnc(NS(=O)(=O)c2ccc(NC(=O)c3ccc([N+](=O)[O-])s3)cc2)n1	.	.	?	-28%

Screening results as filed in PubChem BioAssay.
